# Activity calls are given as the source filed them. A call without a number means that no potency is given here. Calls come from the whole dose curve; as a rule, active = well fitted curve in the direction sought with a large enough effect in the repeat runs; inconclusive = weak or mixed curves; inactive = flat fitted curve, though single readings scatter.
# Assay: qHTS assay to test for compound auto fluorescence at 460 nm (blue) in HepG2 cells (AID 720687)
# Settings: autofluorescence 405/460 nm, 1 h; series mostly up to 91.3 µM
# Description: U.S. Tox21 Program National Center for Advancing Translational Sciences [NCATS] NIH Chemical Genomics Center [NCGC] U.S. Environmental Protection Agency [EPA] National Institutes of Environmental Health Sciences [NIEHS] National Toxicology Program [NTP] U.S. Food and Drug Administration [FDA] Tox21 Assay Overview: Compound auto fluorescence often interferes with screening of the compound library against various biological targets and signaling pathways. Some of these compounds may have fluorophoric properties. Such properties may interfere with the assay outputs resulting in false positives and/or negatives. To decrease such complications and ensure the compound activities are relevant in terms of biological response, the Tox21 10K compound library was screened for auto fluorescence. From the fluorophores used as reporter signals in our screening assays, the auto fluorescence equivalencies of compounds against three fluorophores have been evaluated: Triamterene, Fluorescein and Rose Bengal sodium for blue, green and red fluorescence, respectively. The fluorescence intensities were measured using Excitation/Emission wavelengths at 405/460nm, 485/535nm and 540/590nm for blue, green and red labels, respectively. This assay includes the blue fluorescence data.
# Tox21 Assay Protocol Summary: 2,000 HepG2 cells in 5 uL of culture medium (MEM containing 10% FBS) per well were dispensed into black wall/clear bottom 1536-well plates using a Multidrop Combi Dispenser (ThermoFisher Scientific, Waltham, MA). The assay plates were incubated overnight at 37 C to allow cell attachment to the well bottom, followed by the transfer of 23 nL compound or DMSO vehicle by a pintool work station (Kalypsys , San Diego, CA). After the assay plates were incubated for 1 hr at 37 C and 5% CO2, fluorescence intensities in the assay plates were measured by an Envision (PerkinElmer, Shelton, CT) plate reader using three labels for measuring blue, green and red fluorescence at […] 460, 535 and 590 nm respectively.
row,Structure (SMILES),Potency
1,CN(C)c1nc(=O)n(C2CCCCC2)c(=O)n1C,inactive
2,ClCc1ccccn1,inactive
3,N#Cc1cccnc1,inactive
4,Brc1ccc(Br)cc1,inactive
5,Cc1cc(Cl)ccc1N=CN(C)C,inactive
6,CCNc1nc(Cl)nc(NC(C)(C)C#N)n1,inactive
7,O=C1C(Cl)=C(Cl)C(=O)c2ccccc21,inactive
8,O=[N+]([O-])/N=C1\NCCN1Cc1ccc(Cl)nc1,inactive
9,ClC(Cl)=C(Cl)C(Cl)=C(Cl)Cl,inactive
10,CCCCCCCCCCCCCl,inactive
11,CC1(C)C(C(=O)OC(C#N)c2cccc(Oc3ccccc3)c2)C1(C)C (stereo not given),inactive
12,COP(=S)(OC)SCn1nnc2ccccc2c1=O,inactive
13,Clc1ccccc1-c1nnc(-c2ccccc2Cl)nn1,inactive
14,CCCCCCCC[N+](C)(CCCCCCCC)CCCCCCCC,inactive
15,COc1ccc(CO)cc1,inactive
16,O=NN(c1ccccc1)c1ccccc1,inactive
17,CCOP(=S)(OCC)OP(=S)(OCC)OCC,inactive
18,O=S(=O)(O)C(F)(F)C(F)(F)C(F)(F)C(F)(F)C(F)(F)C(F)(F)C(F)(F)C(F)(F)F,inactive
19,CCCCOCC1CO1 (stereo not given),inactive
20,CCCCOCCOC(C)=O,inactive

row,Structure (SMILES),Potency
1,CC(C)Nc1nc(Cl)nc(NC(C)C)n1,inactive
2,OC(c1ccc(Cl)cc1)(c1cncnc1)c1ccccc1Cl (stereo not given),inactive
3,CS(=O)(=O)NC(=O)c1cc(Oc2ccc(C(F)(F)F)cc2Cl)ccc1[N+](=O)[O-],inactive
4,CCOP(=S)(OCC)SCn1c(=O)oc2cc(Cl)ccc21,inactive
5,CC(C)(C#N)N=NC(C)(C)C#N,inactive
6,CCC(=O)Nc1ccc(Cl)c(Cl)c1,inactive
7,N#Cc1nn(-c2c(Cl)cc(C(F)(F)F)cc2Cl)c(N)c1S(=O)C(F)(F)F (stereo not given),inactive
8,Oc1ccc(Cl)cc1Cl,inactive
9,C[N+](C)(C)CC(=O)O,inactive
10,COc1ccc(C=O)cc1OC,inactive
11,CNC(=S)S,inactive
12,COC(=O)Nc1nc2ccccc2[nH]1,inactive
13,CCOS(=O)(=O)OCC,inactive
14,N#CC(c1ccccc1)c1ccccc1,inactive
15,C[C@]12CCC(=O)C=C1CC[C@@H]1[C@@H]2CC[C@@]2(C)[C@H]1CC[C@]2(C)O,inactive
16,CC[n+]1c(-c2ccccc2)c2cc(N)ccc2c2ccc(N)cc21,inactive
17,Clc1cccc(C(Cl)(Cl)Cl)n1,inactive
18,S=c1[nH]c2ccccc2[nH]1,inactive
19,ClCC(Cl)CCl,inactive
20,O=C1Nc2ccc(Cl)cc2C(c2ccccc2)=NC1O (stereo not given),inactive
